Test results: PubChem BioAssay (NCI)
Compounds without any hit were thinned out: in the full panel of roughly 83,000, 20% have a hit.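 The test compound was applied at a single concentration to cells in 96-well plates for 48 hours, and percent growth was recorded.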 A number with no mark means an inactive call. The source made the active and inactive calls. Rule for the calls: active = growth percent below 10; inactive = the rest.

How the values were obtained:
Assay in all cases: NCI-60 one-dose screen, 48 h (100 = growth as untreated, 0 = no growth, -100 = all killed)
Conditions in all cases: 10 µM
NCI-H23 lung = system: NCI-H23 lung
NCI-H226 lung = system: NCI-H226 lung
NCI-H322M lung = system: NCI-H322M lung
HOP-62 NSCLC = system: HOP-62 NSCLC
NCI-H460 lung = system: NCI-H460 lung
NCI-H522 lung = system: NCI-H522 lung
A549/ATCC NSCLC = system: A549/ATCC NSCLC
786-0 renal = system: 786-0 renal
COLO 205 colon = system: COLO 205 colon
DU-145 prostate = system: DU-145 prostate
K-562 leukemia = system: K-562 leukemia
MALME-3M melanoma = system: MALME-3M melanoma
MDA-MB-231 breast = system: MDA-MB-231 breast
SF-268 CNS = system: SF-268 CNS
SF-295 CNS = system: SF-295 CNS
SF-539 CNS = system: SF-539 CNS
UACC-257 melanoma = system: UACC-257 melanoma
M14 melanoma = system: M14 melanoma
HCT-15 colon = system: HCT-15 colon
RXF 393 renal = system: RXF 393 renal

Compound: COc1cc(Cc2cc(-c3ccc(Cl)cc3)n[nH]c2=O)ccc1O
- growth (NCI-H23 lung): 83.5%
- growth (NCI-H226 lung): 224%
- growth (NCI-H322M lung): 119%
- growth (HOP-62 NSCLC): 104%
- growth (NCI-H460 lung): 74.2%
- growth (NCI-H522 lung): 105%
- growth (A549/ATCC NSCLC): 58.6%
- growth (786-0 renal): 103%
- growth (COLO 205 colon): 111%
- growth (DU-145 prostate): 128%
- growth (K-562 leukemia): 78.5%
- growth (MALME-3M melanoma): 108%
- growth (MDA-MB-231 breast): 100%
- growth (SF-268 CNS): 93.2%
- growth (SF-295 CNS): 124%
- growth (SF-539 CNS): 98.4%
- growth (UACC-257 melanoma): 128%
- growth (M14 melanoma): 108%
- growth (HCT-15 colon): 104%

Compound: COc1cc(-c2nc(-c3nnc(-c4ccccc4Cl)o3)c3ccccn23)cc(OC)c1OC
- growth (NCI-H23 lung): 91.1%
- growth (NCI-H226 lung): 84%
- growth (NCI-H322M lung): 88.3%
- growth (HOP-62 NSCLC): 87.2%
- growth (NCI-H460 lung): 95.4%
- growth (NCI-H522 lung): 78.4%
- growth (A549/ATCC NSCLC): 72%
- growth (786-0 renal): 105%
- growth (COLO 205 colon): 85.4%
- growth (DU-145 prostate): 98.5%
- growth (K-562 leukemia): 65.8%
- growth (MALME-3M melanoma): 119%
- growth (MDA-MB-231 breast): 90.7%
- growth (RXF 393 renal): 90.8%
- growth (SF-295 CNS): 77.9%
- growth (SF-539 CNS): 88.3%
- growth (UACC-257 melanoma): 91.4%
- growth (M14 melanoma): 112%
- growth (HCT-15 colon): 73.3%

Compound: COc1cc(/C=C2\Oc3cc(OCC(=O)c4ccccc4)ccc3C2=O)cc(OC)c1OC
- growth (NCI-H23 lung): 105%
- growth (NCI-H226 lung): 104%
- growth (NCI-H322M lung): 126%
- growth (HOP-62 NSCLC): 2.36% (active)
- growth (NCI-H460 lung): 93%
- growth (NCI-H522 lung): 105%
- growth (A549/ATCC NSCLC): 118%
- growth (786-0 renal): -45.9% (active)
- growth (COLO 205 colon): 146%
- growth (DU-145 prostate): 94.9%
- growth (K-562 leukemia): 105%
- growth (MALME-3M melanoma): 114%
- growth (MDA-MB-231 breast): 95.6%
- growth (SF-268 CNS): 105%
- growth (SF-295 CNS): 91.5%
- growth (SF-539 CNS): 121%
- growth (UACC-257 melanoma): 132%
- growth (M14 melanoma): 125%
- growth (HCT-15 colon): 103%

Compound: COc1ccc(Cn2c(C(N)=O)cc3c2-c2nc(N)ncc2CCC3)cc1
- growth (NCI-H23 lung): 106%
- growth (NCI-H226 lung): 98.6%
- growth (NCI-H322M lung): 89.1%
- growth (HOP-62 NSCLC): 100%
- growth (NCI-H460 lung): 97.7%
- growth (NCI-H522 lung): 103%
- growth (A549/ATCC NSCLC): 93.7%
- growth (786-0 renal): 101%
- growth (COLO 205 colon): 101%
- growth (DU-145 prostate): 99.4%
- growth (K-562 leukemia): 107%
- growth (MDA-MB-231 breast): 88.9%
- growth (RXF 393 renal): 102%
- growth (SF-268 CNS): 96.8%
- growth (SF-295 CNS): 98.3%
- growth (SF-539 CNS): 95.8%
- growth (UACC-257 melanoma): 102%
- growth (M14 melanoma): 96.7%
- growth (HCT-15 colon): 91.1%

Compound: O=[N+]([O-])c1ccc(Oc2cccnc2)c([N+](=O)[O-])c1
- growth (NCI-H23 lung): 96.5%
- growth (NCI-H226 lung): 89.7%
- growth (NCI-H322M lung): 94.8%
- growth (HOP-62 NSCLC): 104%
- growth (NCI-H460 lung): 109%
- growth (NCI-H522 lung): 36.3%
- growth (A549/ATCC NSCLC): 102%
- growth (786-0 renal): 93.2%
- growth (COLO 205 colon): 55.5%
- growth (DU-145 prostate): 86.2%
- growth (K-562 leukemia): 16.1%
- growth (MDA-MB-231 breast): 94%
- growth (RXF 393 renal): 63.9%
- growth (SF-268 CNS): 97.5%
- growth (SF-295 CNS): 104%
- growth (SF-539 CNS): 75.7%
- growth (UACC-257 melanoma): 63.6%
- growth (M14 melanoma): 84.9%
- growth (HCT-15 colon): 53.1%

Compound: O=C(CC(NC(=O)OCc1ccccc1)C(=O)OCc1ccccc1)OCc1ccccc1 (stereo not drawn)
- growth (NCI-H23 lung): 106%
- growth (NCI-H226 lung): 106%
- growth (NCI-H322M lung): 99%
- growth (HOP-62 NSCLC): 94%
- growth (NCI-H460 lung): 101%
- growth (NCI-H522 lung): 89.2%
- growth (A549/ATCC NSCLC): 99.3%
- growth (786-0 renal): 106%
- growth (COLO 205 colon): 99.1%
- growth (DU-145 prostate): 111%
- growth (K-562 leukemia): 112%
- growth (MDA-MB-231 breast): 123%
- growth (RXF 393 renal): 125%
- growth (SF-268 CNS): 103%
- growth (SF-295 CNS): 110%
- growth (SF-539 CNS): 111%
- growth (UACC-257 melanoma): 94.2%
- growth (M14 melanoma): 90.5%
- growth (HCT-15 colon): 106%

Compound: CCCCCC(=O)c1ccc(OCCCN2CCN(C(=O)OCC)CC2)cc1
- growth (NCI-H23 lung): 81.2%
- growth (NCI-H226 lung): 73%
- growth (NCI-H322M lung): 119%
- growth (HOP-62 NSCLC): 108%
- growth (NCI-H460 lung): 99.1%
- growth (NCI-H522 lung): 101%
- growth (A549/ATCC NSCLC): 94.8%
- growth (786-0 renal): 97.5%
- growth (COLO 205 colon): 96.3%
- growth (DU-145 prostate): 107%
- growth (K-562 leukemia): 66.4%
- growth (MDA-MB-231 breast): 99.5%
- growth (RXF 393 renal): 102%
- growth (SF-268 CNS): 108%
- growth (SF-295 CNS): 81.8%
- growth (SF-539 CNS): 104%
- growth (UACC-257 melanoma): 95.6%
- growth (M14 melanoma): 103%
- growth (HCT-15 colon): 85.1%

Compound: NC1(C(=O)O)CSSC1
- growth (NCI-H23 lung): 49.8%
- growth (NCI-H226 lung): 60.5%
- growth (NCI-H322M lung): 109%
- growth (HOP-62 NSCLC): 35.9%
- growth (NCI-H460 lung): 13.3%
- growth (NCI-H522 lung): 121%
- growth (A549/ATCC NSCLC): 22.1%
- growth (786-0 renal): 107%
- growth (COLO 205 colon): 102%
- growth (DU-145 prostate): 78.8%
- growth (K-562 leukemia): 43.3%
- growth (MDA-MB-231 breast): 124%
- growth (RXF 393 renal): 74%
- growth (SF-268 CNS): 101%
- growth (SF-295 CNS): 33.6%
- growth (SF-539 CNS): 97%
- growth (UACC-257 melanoma): 48.5%
- growth (M14 melanoma): 9.39% (active)
- growth (HCT-15 colon): 66.3%

Compound: Cc1cc2ccccc2nc1-c1ccccc1F
- growth (NCI-H23 lung): 109%
- growth (NCI-H226 lung): 98.9%
- growth (NCI-H322M lung): 128%
- growth (HOP-62 NSCLC): 94.6%
- growth (NCI-H460 lung): 107%
- growth (NCI-H522 lung): 122%
- growth (A549/ATCC NSCLC): 92.4%
- growth (786-0 renal): 95.1%
- growth (COLO 205 colon): 110%
- growth (DU-145 prostate): 116%
- growth (K-562 leukemia): 110%
- growth (MDA-MB-231 breast): 112%
- growth (RXF 393 renal): 99%
- growth (SF-268 CNS): 101%
- growth (SF-295 CNS): 107%
- growth (SF-539 CNS): 107%
- growth (UACC-257 melanoma): 89.6%
- growth (M14 melanoma): 108%
- growth (HCT-15 colon): 101%

Compound: COc1ccc2c(c1)-c1c(c3cc(OC)ccc3n(CCN(C)C)c1=O)C2=O
- growth (NCI-H23 lung): 7.11% (active)
- growth (NCI-H226 lung): 22%
- growth (NCI-H322M lung): -14.4% (active)
- growth (HOP-62 NSCLC): 15.3%
- growth (NCI-H460 lung): -4.73% (active)
- growth (NCI-H522 lung): -11.5% (active)
- growth (A549/ATCC NSCLC): -18.7% (active)
- growth (786-0 renal): 32.3%
- growth (COLO 205 colon): 14.7%
- growth (DU-145 prostate): 5.1% (active)
- growth (K-562 leukemia): 18.6%
- growth (MDA-MB-231 breast): 36.7%
- growth (RXF 393 renal): 25.2%
- growth (SF-268 CNS): 22.1%
- growth (SF-295 CNS): 7.07% (active)
- growth (SF-539 CNS): 37.7%
- growth (UACC-257 melanoma): 18.4%
- growth (M14 melanoma): 24%
- growth (HCT-15 colon): 21.9%

Compound: Nc1nccc(Nc2ccccc2)n1
- growth (NCI-H23 lung): 101%
- growth (NCI-H226 lung): 91.7%
- growth (NCI-H322M lung): 115%
- growth (HOP-62 NSCLC): 102%
- growth (NCI-H460 lung): 109%
- growth (NCI-H522 lung): 135%
- growth (A549/ATCC NSCLC): 99.1%
- growth (786-0 renal): 96.4%
- growth (COLO 205 colon): 114%
- growth (DU-145 prostate): 109%
- growth (K-562 leukemia): 102%
- growth (MDA-MB-231 breast): 118%
- growth (RXF 393 renal): 112%
- growth (SF-268 CNS): 109%
- growth (SF-295 CNS): 104%
- growth (SF-539 CNS): 93.5%
- growth (UACC-257 melanoma): 95.8%
- growth (M14 melanoma): 108%
- growth (HCT-15 colon): 110%

Compound: O=C(CCCCC[P+](c1ccccc1)(c1ccccc1)c1ccccc1)NC(COC(=O)C(Cl)Cl)(COC(=O)C(Cl)Cl)COC(=O)C(Cl)Cl
- growth (NCI-H23 lung): 108%
- growth (NCI-H226 lung): 102%
- growth (NCI-H322M lung): 99.5%
- growth (HOP-62 NSCLC): 96.1%
- growth (NCI-H460 lung): 106%
- growth (NCI-H522 lung): 126%
- growth (A549/ATCC NSCLC): 96.5%
- growth (786-0 renal): 99.6%
- growth (COLO 205 colon): 98.1%
- growth (DU-145 prostate): 114%
- growth (K-562 leukemia): 98.2%
- growth (MDA-MB-231 breast): 111%
- growth (RXF 393 renal): 101%
- growth (SF-268 CNS): 103%
- growth (SF-295 CNS): 99%
- growth (SF-539 CNS): 107%
- growth (UACC-257 melanoma): 97.5%
- growth (M14 melanoma): 102%
- growth (HCT-15 colon): 99%
